Data from PubChem BioAssay (NCI).
Values joined by “and” are separate entries in the source; they are usually repeats but may differ in a detail not shown here. Identical values can stand only once. About 83,000 compounds went through this panel and 20% of them were active in at least one assay; those are over-represented in the sample as a whole.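 Each cell line was grown in a 96-well plate and treated with one concentration of compound for 48 hours. Values below 10 were considered active.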 Active and inactive are the calls of the source.

How the values were obtained:
Test in all cases: NCI-60 one-dose screen, 48 h (100 = growth as untreated, 0 = no growth, -100 = all killed)
[1] = tested on: RPMI-8226 leukemia
[2] = tested on: OVCAR-5 ovarian
[3] = tested on: OVCAR-4 ovarian
[4] = tested on: SK-OV-3 ovarian
[5] = tested on: IGROV1 ovarian
[6] = tested on: OVCAR-3 ovarian
[7] = tested on: HS 578T breast
[8] = tested on: NCI/ADR-RES ovarian
[9] = tested on: T-47D breast
[10] = tested on: BT-549 breast

Measured: growth

NCCc1ccc(OCc2ccccc2)c(OCc2ccccc2)c1
inactive: [1]; 10 µM unless noted 69.7% | [2]; 10 µM unless noted 105% | [3]; 10 µM unless noted 86.3% | [4]; 10 µM unless noted 91.2% | [5]; 10 µM unless noted 75.2% | [6]; 10 µM unless noted 88.3% | [7]; 10 µM unless noted 126% | [8]; 10 µM unless noted 87.9% | [9]; 10 µM unless noted 69.2% | [10]; 10 µM unless noted 89.4%

Cc1ccc(C(=O)OC(C(=O)O)C(OC(=O)c2ccc(C)cc2)C(=O)O)cc1 (configuration not stated) (tested in a mixture with another compound)
active: [1]; 10 µM unless noted -3.01%
inactive: [2]; 10 µM unless noted 67% | [3]; 10 µM unless noted 58.9% | [4]; 10 µM unless noted 69.7% | [5]; 10 µM unless noted 63% | [6]; 10 µM unless noted 44.5% | [7]; 10 µM unless noted 40% | [8]; 10 µM unless noted 56.3% | [10]; 10 µM unless noted 17.5%

CN1CCN(c2ccc([N+](=O)[O-])c3no[n+]([O-])c23)CC1
active: [1]; 10 µM unless noted -36.6% | [2]; 10 µM unless noted -15.2% | [3]; 10 µM unless noted -91.8% | [4]; 10 µM unless noted -97.9% | [5]; 10 µM unless noted -71.5% | [6]; 10 µM unless noted -88.8% | [7]; 10 µM unless noted -12% | [8]; 10 µM unless noted -33.1% | [9]; 10 µM unless noted -56.5% | [10]; 10 µM unless noted -64.6%

CCOC(=O)C(NC(=O)C(Cc1ccc(N(CCCl)CCCl)cc1)NC(C)=O)C(C)C (configuration not stated)
inactive: [1]; 10 µM unless noted 85.1% | [2]; 10 µM unless noted 105% | [3]; 10 µM unless noted 96.4% | [4]; 10 µM unless noted 82.5% | [5]; 10 µM unless noted 79.3% | [6]; 10 µM unless noted 92.5% | [7]; 10 µM unless noted 101% | [8]; 10 µM unless noted 88% | [9]; 10 µM unless noted 74.5% | [10]; 10 µM unless noted 87%

S=C(SSC(=S)N1CCCCC1)N1CCCCC1
inactive: [1]; 10 µM 105% | [2]; 10 µM 114% | [3]; 10 µM 85.2% | [4]; 10 µM 110% | [4]; 100 µM 45.7% | [5]; 10 µM 99.5% | [5]; 100 µM 50.2% | [6]; 10 µM 105% | [7]; 10 µM 111% | [7]; 100 µM 59.7% | [8]; 10 µM 97.7% | [9]; 10 µM 100% | [10]; 10 µM 92%
active: [1]; 100 µM -44.7% | [2]; 100 µM -85.8% | [3]; 100 µM -51.1% | [6]; 100 µM -68.7% | [8]; 100 µM 2.3% | [9]; 100 µM -28.4% | [10]; 100 µM -1.94%

CC(=O)O[C@H]1C[C@@H]2OC3C=C(C)CCC3(C)[C@@]1(C)[C@@]21CO1 (some centres not stated)
active: [1]; 10 µM unless noted -16.3% and -26.9% | [2]; 10 µM unless noted 6.22% and 5.12% | [3]; 10 µM unless noted -5.17% and -15.1% | [4]; 10 µM unless noted 5.54% and -8.41% | [5]; 10 µM unless noted -12.6% and -11.8% | [6]; 10 µM unless noted -17.6% and -41.3% | [7]; 10 µM unless noted -6.29% | [8]; 10 µM unless noted -14% and -10.5% | [9]; 10 µM unless noted -4.55% and -14.4% | [10]; 10 µM unless noted -28.8% and -11.6%

C[C@H]1CCC/C=C/[C@@H]2C[C@H](O)C[C@H]2[C@H](O)/C=C/C(=O)O1
active: [1]; 10 µM unless noted -17.9% | [3]; 10 µM unless noted -30.5% | [5]; 10 µM unless noted -54.8% | [6]; 10 µM unless noted -37.4% | [8]; 10 µM unless noted 7.27% | [9]; 10 µM unless noted -26.1% | [10]; 10 µM unless noted 2.5%
inactive: [2]; 10 µM unless noted 32.1% | [4]; 10 µM unless noted 35.9% | [7]; 10 µM unless noted 57.9%

COc1cccc2c1cc([N+](=O)[O-])c1c(C(=O)O)cc3c(c12)OCO3
inactive: [1]; 10 µM unless noted 89.1% and 82.3% | [2]; 10 µM unless noted 106% and 85.3% | [3]; 10 µM unless noted 82.8% and 141% | [4]; 10 µM unless noted 86% and 95.1% | [5]; 10 µM unless noted 58.6% and 59.2% | [6]; 10 µM unless noted 76.5% and 103% | [7]; 10 µM unless noted 107% and 110% | [8]; 10 µM unless noted 70.7% and 104% | [9]; 10 µM unless noted 91.3% and 84.2% | [10]; 10 µM unless noted 91.7% and 102%

CC1=C(CO)C2=C(C)C3(CC3)[C@@](C)(O)C(=O)C2=C1
active: [6]; 10 µM unless noted -1.49% | [7]; 10 µM unless noted 8.86% | [8]; 10 µM unless noted 3.84% | [9]; 10 µM unless noted 7.12% | [10]; 10 µM unless noted -55.8%
inactive: [1]; 10 µM unless noted 80.2% | [2]; 10 µM unless noted 14.3% | [4]; 10 µM unless noted 16.3%
